# Measured values from PubChem BioAssay (NCATS).
# Inconclusive results are not listed. Where a call stands in place of a potency, no number is given. Calls of active or inactive are those of the source. The call rests on the fitted dose curve; in most records, active means well fitted inhibition curve with a large enough effect; inconclusive means small, poorly fitted or top-dose-only effect; inactive means no such curve, though single readings can be large or run the other way.
# Target: Rap guanine nucleotide exchange factor 4 (Homo sapiens) (UniProt Q8WZA2)
# Sequence (Q8WZA2 whole entry, looked up): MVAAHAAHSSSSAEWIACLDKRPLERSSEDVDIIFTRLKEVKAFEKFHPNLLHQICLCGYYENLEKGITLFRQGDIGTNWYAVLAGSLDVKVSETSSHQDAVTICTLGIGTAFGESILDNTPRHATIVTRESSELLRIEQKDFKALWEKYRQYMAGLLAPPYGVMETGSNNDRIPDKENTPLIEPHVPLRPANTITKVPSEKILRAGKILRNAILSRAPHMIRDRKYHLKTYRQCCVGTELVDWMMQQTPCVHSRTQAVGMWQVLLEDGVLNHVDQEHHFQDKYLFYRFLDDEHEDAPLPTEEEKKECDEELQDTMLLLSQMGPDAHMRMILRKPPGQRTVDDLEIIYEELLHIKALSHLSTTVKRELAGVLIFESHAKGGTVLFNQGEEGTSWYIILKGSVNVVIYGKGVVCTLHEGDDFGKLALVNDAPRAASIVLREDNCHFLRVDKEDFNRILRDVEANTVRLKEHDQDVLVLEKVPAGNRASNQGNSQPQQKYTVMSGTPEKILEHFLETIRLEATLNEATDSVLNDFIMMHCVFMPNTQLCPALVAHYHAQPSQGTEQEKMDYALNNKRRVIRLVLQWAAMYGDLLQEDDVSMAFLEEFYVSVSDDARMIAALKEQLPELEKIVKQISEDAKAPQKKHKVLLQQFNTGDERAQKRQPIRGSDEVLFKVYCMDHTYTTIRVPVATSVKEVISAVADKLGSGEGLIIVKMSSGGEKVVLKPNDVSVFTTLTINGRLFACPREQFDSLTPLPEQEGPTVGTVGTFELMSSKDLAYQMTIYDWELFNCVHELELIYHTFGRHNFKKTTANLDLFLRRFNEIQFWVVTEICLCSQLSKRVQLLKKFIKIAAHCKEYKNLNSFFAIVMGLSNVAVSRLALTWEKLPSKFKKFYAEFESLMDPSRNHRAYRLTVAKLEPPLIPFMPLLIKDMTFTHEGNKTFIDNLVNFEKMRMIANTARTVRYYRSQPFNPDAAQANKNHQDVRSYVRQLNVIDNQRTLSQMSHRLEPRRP
# Test: Confirmatory qHTS for antagonist of cAMP-regulated guanine nucleotide exchange factor 4 (EPAC2) (AID 1645885); further: nearly all actives have a fitted effect of over 25% in size
# Conditions: EPAC2 Rap1B-BODIPY-GDP exchange fluorescence, biochemical; series mostly up to 12.7 µM
# Potency means the concentration at half of the fitted maximal effect.
row,SMILES,Potency
1,N#CCCN(CCC#N)S(=O)(=O)c1ccc(C(=O)Nc2nnc(C3=COCCO3)o2)cc1,inactive
2,C=CS(=O)(=O)N(Cc1ccccc1Br)[C@H](CO)CC(C)C,inactive
3,CC(C)Cc1ccc(CN2CCCC(NC(=O)c3cnc4ccccn4c3=O)C2)cc1 (stereo not given),inactive
4,Cc1ccc(C(C)C)c(OCC(=O)NCC2(N3CCOCC3)CCCCC2)c1,inactive
5,O=C(/C=C/c1ccco1)Nc1cccc2cccnc12,inactive
6,CC(C)(C)Cc1c(-c2ccccc2)nc2ccc(Cl)cn12,inactive
7,COc1cn(-c2ccccc2)nc1C(=O)Nc1ccc(C)cc1Cl,95.3 µM (active)
8,Cn1cccc1C(=O)NC(=O)COC(=O)c1ccc(S(C)(=O)=O)c([N+](=O)[O-])c1,inactive
9,CN(C)C(CNC(=O)c1cc(-c2ccco2)nc2ccccc12)c1ccccc1 (stereo not given),inactive
10,CCc1ccc(C(c2ccccc2)c2c(C)[nH]c3ccccc23)s1 (stereo not given),inactive
11,CCOC(=O)C1=CCN(S(=O)(=O)c2ccccc2Cl)C1c1ccc(Cl)c(Cl)c1 (stereo not given),inactive
12,Oc1cccc(C=Nc2cccc3ccccc23)c1O,inactive
13,Cc1csc(NC(=O)CSc2sc3c(O)cc(=O)[nH]c3c2C#N)n1,inactive
14,COc1ccccc1N1CSC2=C(C#N)C(c3ccc(SC)cc3)CC(=O)N2C1 (stereo not given),inactive
15,CCN(C(=O)Cn1c(C(=O)OC)cc2sccc21)c1cccc(C)c1,inactive
16,CCc1ccc2c(c1)NC(=O)C2(C)Cc1ccc(F)cc1 (stereo not given),inactive
17,Cc1cccc(N2CCN(C(=O)c3[nH]c(C(F)(F)F)nc3-c3ccccc3)CC2)c1C,inactive
18,Cc1ccc(Cn2ccnc2SCC(=O)Nc2ccc3c(c2)OCO3)cc1,inactive
19,Clc1ccc(C(c2ccccc2)c2c[nH]c3ccccc23)s1 (stereo not given),inactive
20,O=S(=O)(Nc1cc(Sc2ncn[nH]2)c(O)c2ccccc12)c1ccccc1,inactive

row,SMILES,Potency
1,COc1cc(OC)c(NC(=O)CN(C)S(=O)(=O)c2ccc(-c3ccc(=O)[nH]n3)s2)cc1Cl,inactive
2,CC(C)Nc1nc(NC(C)C)nc(OCCOC(=O)c2ccccc2)n1,inactive
3,O=S(=O)(Nc1ccc(Cl)cc1NS(=O)(=O)c1ccccc1)c1ccccc1,inactive
4,O=C(O)c1ccc(/C=N/NC(=O)c2cc(-c3ccc4c5c(cccc35)CC4)n[nH]2)cc1,inactive
5,CCC(=O)N(CCC1(c2ccccc2OC)CCOC(C(C)C)C1)Cc1ccco1 (stereo not given),inactive
6,CC[C@@H]1CC=C[C@H]2[C@H]1C(=O)N(Cc1ccccc1)[C@H]2c1ccc(OC)c(Cl)c1,inactive
7,O=c1c([N+](=O)[O-])cn(Cc2ccccc2)c(=O)n1Cc1ccccc1,inactive
8,O=C1NC(=O)C(=Cc2ccccc2[N+](=O)[O-])S1,inactive
9,Cc1cc(C)c(S(=O)(=O)c2ccccc2)c(OC(=O)c2c(F)cccc2F)n1,inactive
10,CC(C)C(CCNC(=O)CC(Cc1ccccc1)c1ccco1)c1ccco1 (stereo not given),inactive
11,COc1ccccc1-c1oc2ccccc2c1C#CC(C)(C)O,inactive
12,CCOc1cccc(CNc2ccc(O)cc2)c1OCc1ccc(Cl)cc1,inactive
13,COc1ccccc1[C@]1(C)ON(c2ccccc2C(F)(F)F)C1=O,inactive
14,CCCC(=O)OC1CC(C)N(C(=O)c2ccccc2)c2ccc(C)cc21 (stereo not given),3.38 µM (active)
15,Cc1cccc([C@H]2[C@@H]3C=CCC[C@@H]3C(=O)N2Cc2ccccc2)c1,42.6 µM (active)
16,CCOc1cc(CNCCSc2nnnn2C)ccc1OCc1ccc(Cl)cc1Cl,4.26 µM (active)
17,Cn1c(=O)c2c(-c3ccccc3Br)n(Cc3ccccc3)cc2n(C)c1=O,inactive
18,CCn1c(SCC(=O)N/N=C/C=C\c2ccco2)nc2ccccc21,inactive
19,C/C=C/COC(=O)c1[nH]c2c(c1C)C(=O)CC(c1ccco1)C2 (stereo not given),inactive
20,Cc1ccc(O)c(-c2n[nH]c3c2C(c2ccc(F)cc2)N(Cc2ccco2)C3=O)c1 (stereo not given),inactive
